Consider 28 molecules from PubChem BioAssay (NCI).

What all share (assay): NCI-60 one-dose screen, 48 h (100 = growth as untreated, 0 = no growth, -100 = all killed)
Holding throughout (conditions): 10 µM

For test [1], the system named is HT29 colon.
Test [2] relates to SNB-75 CNS.
The subject of test [3] is SNB-19 CNS.
Test [4] concerns U251 CNS.
The test system of test [5] is PC-3 prostate.
In test [6] the test system is SK-MEL-5 melanoma.
Test [7] concerns UACC-62 melanoma.
Test [8] relates to LOX IMVI melanoma.
In test [9] the test system is SK-MEL-28 melanoma.
In test [10] the test system is SK-MEL-2 melanoma.

Each structure is given as a SMILES string. Compounds without any hit were thinned out: in the full panel of roughly 83,000, 20% have a hit.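 Interpretation: 100, growth as untreated; towards 0, rising growth inhibition; 0, no net growth; 0 to -100, cell death. Compounds scoring below 10 were considered active.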 Values without a mark were called inactive. Calls of active or inactive are those of the source.

Turning to `COc1cc(/C=C\c2cc(OC)c(OC)c(OC)c2)cc(NS(=O)(=O)c2ccc(Cl)cc2)c1OC`, the growth in test [1] was 5.17% (active); in test [2], 49.1%; in test [3] it was 58.4%; in test [4], 20.5%; in test [5] it was 13.7%; in test [6] it was 24.3%. In addition, the growth was 39.3% in [7], 35.8% in test [8], 70.8% in test [9] and 17.8% in test [10].

As for `c1ccc([C@H]2CN3CCSC3=N2)cc1`, the growth in [1] was 101%; in [2], -20.8% (active); in [3] it was 110%; in [4], 107%; in test [5] it was 98.9%; in test [6], 103%. Further, the growth in test [7] was 99%; in test [8], 102%; in test [10] it was 105%.

Turning to `Cc1nc2ccc(CN(C)c3ccc(C(=O)N[C@@H](CCC(=O)O)C(=O)O)s3)cc2c(=O)[nH]1`, the growth in [1] is 55.1%; in test [2], 43.4%; in test [3], 42.8%; in [4], 56.3%; in test [5], 56.5%; in test [6], 28.7%. The growth in test [7] is 40.1%; in [8] it was 26.8%; in test [10], 105%.

`COc1cc(CNCCCCCCN2C(=O)c3cccc4cccc(c34)C2=O)ccc1O`: the growth was 26.9% in [1]; 67.1% in test [2]; 84.3% in test [3]; 65.9% in test [4]; 51.4% in [5]; 10.6% in test [6]. Moreover, the growth in [7] was 80.5%; in [8], 36.3%; in test [9] it was 18.7%; in [10], 120%.

Regarding `COc1ccc(C2=Nc3c(C)nn(-c4ccccc4)c3NC(c3ccc(Oc4ccnc5cc(Cl)ccc45)c(OC)c3)C2)cc1` (stereo not drawn), the growth in [1] was 56.2%; in test [2], 62.3%; in test [3], 78.6%; in [4], 86.7%; in test [5], 54.8%; in test [6], 89.4%. Further, the growth in test [7] is 75.9%; in test [8] it was 89.3%; in [9], 95.1%; in test [10], 90.9%.

Turning to `O=C(O)c1ccc(P(=O)(O)O)c([N+](=O)[O-])c1`, the growth in test [1] is 101%; in [2] it was 87.1%; in [3] it was 107%; in test [4], 95.1%; in test [5], 97.7%; in test [6], 95.3%. The growth in [7] was 108%; in test [8], 102%; in [9], 110%; in [10] it was 117%.

On to `CC/C(=C(/c1ccc(OCCN(C)C)cc1)c1ccc(OC(=O)CCCCC(=O)c2c(C)[nH]c(/C=C3\N=C(c4ccc[nH]4)C=C3OC)c2C)cc1)c1ccccc1`, for which the growth in test [1] was 14.3%; in test [2] it was 42.3%; in [3], 91.8%; in test [4], 43.5%; in [5], 42.3%; in test [6] it was 36.4%. Moreover, the growth is 75.1% in [7], 14% in [8], 85.6% in [9] and 69% in [10].

For the molecule `N#CC1=C(Nc2ccccc2Cl)SC(c2ccccc2O)NC1=O` (stereo not drawn), the growth in [1] is 112%; in [2], 103%; in test [3], 111%; in test [4], 104%; in test [5] it was 96.7%; in test [6], 103%. Moreover, the growth in [7] is 103%; in test [8] it was 97.5%; in test [9], 109%; in [10] it was 114%.

Regarding `N=c1c2c(-c3ccccc3)c(-c3ccccc3)n(Cc3ccccc3)c2ncn1CCCO`, the growth in test [1] was 0.266% (active); in [2] it was 39.7%; in [3], 48.3%; in test [4], 24.5%; in [5], 33.8%; in [6] it was -4.56% (active). In addition, the growth in test [7] is 44.2%; in [8] it was 13%; in [9], 49.8%; in test [10], 47%.

Regarding `Nc1ncn(C2OC(CO)C(O)C2O)c(=O)n1` (stereo not drawn), the growth in [1] is 6.45% (active); in [2], -32.7% (active); in test [3], 17.2%; in test [4] it was 5.19% (active); in test [5] it was -30.7% (active); in test [6] it was 25.5%. Besides, the growth in test [7] is -8.83% (active); in test [8] it was -33.7% (active); in test [10], -21.2% (active).

Turning to `COc1ccc2c(c1)sc1nc(-c3ccccc3)c(-c3ccsc3)n12`, the growth in test [1] is -5.75% (active); in [2] it was 6.18% (active); in test [3], 40.8%; in test [4], 26.9%; in test [5], 16.6%; in test [6] it was 9.67% (active). Besides, the growth in test [7] is 36.3%; in [8], 40.3%; in [9], 60.7%; in test [10], 5.47% (active).

As for `O=c1c2ccccc2nc(SCCN2CCCCC2)n1CCc1ccccc1`, the growth was 30.1% in test [1]; 87% in test [2]; 102% in [3]; 86.7% in [4]; 89.2% in [5]; 76.7% in test [6]. Also, the growth in test [7] is 97.8%; in test [8], 81.6%; in test [9], 101%; in [10], 102%.

As for `COc1ccc2c(c1)C(=O)c1c-2c(OCCN(C)C)nc2cc(OC)c(OC)cc12`, the growth in [1] was 30.1%; in test [2], 51.7%; in test [3] it was 57.1%; in test [4], 50.5%; in [5], 69.2%; in test [6] it was 89.7%. Further, the growth in [7] was 83.1%; in test [8] it was -36.6% (active); in test [9], 112%; in [10] it was 54.3%.

As for `COc1ccc(Nc2ncnc3c2c(SC)nn3-c2ccccc2)cc1`, the growth in test [1] was 87.2%; in [2], 65.8%; in test [3] it was 91.6%; in test [4], 84.1%; in test [5], 70.4%; in test [6] it was 94.8%. Moreover, the growth is 86.4% in test [7], 92.7% in [8], 99.1% in test [9] and 86.8% in test [10].

Turning to `N=C(N)c1ccc(-c2ccc(-c3cccs3)s2)cc1`, the growth in [1] is -53.8% (active); in test [2], 70.9%; in test [3], 109%; in test [4], -48.5% (active); in test [5] it was 78%; in test [6], 31.4%. Besides, the growth in test [7] was 40.4%; in test [8], -81.7% (active); in test [9], 37.7%; in test [10], 99%.

`COc1ccc2c(c1)O/C(=C\c1ncc([N+](=O)[O-])n1C)C2=O`: the growth in [1] is -13.6% (active); in [2], 3.5% (active); in test [3], 2.04% (active); in [4], -12.6% (active); in [5], 7.52% (active); in test [6], -94.2% (active). Besides, the growth in [7] is -85.1% (active); in [8] it was -29.2% (active); in test [9] it was -31.9% (active); in [10], -54.5% (active).

As to `CC(=O)N1C/C(=C/c2ccc(Cl)cc2)C(=O)/C(=C/c2ccc(Cl)cc2)C1`, the growth in test [1] is -62.2% (active); in test [2] it was 30.1%; in test [3], 15%; in test [4], -76.8% (active); in test [5] it was -42.4% (active); in [7] it was -74.6% (active). Also, the results for the growth in [8], in test [9] and in test [10] were -79.6% (active), -54.2% (active) and -0.636% (active), respectively.

For `CCOC(=O)C(CSC(c1ccccc1)(c1ccccc1)c1ccccc1)NC(=O)C(CSC(c1ccccc1)(c1ccccc1)c1ccccc1)NC(c1ccccc1)(c1ccccc1)c1ccccc1` (stereo not drawn), the growth in test [1] was 113%; in test [2], 86.8%; in [3] it was 107%; in test [4], 97.3%; in test [5] it was 102%; in test [7], 113%. Also, the growth in [8] is 99.6%; in [9] it was 99.8%; in test [10] it was 115%.

On to `COc1cc(-c2cc(/C=C3\C(=O)Nc4ccccc43)[nH]n2)cc(OC)c1OC`, for which the growth in test [1] is 55.7%; in test [2], 44.5%; in test [3], 65.8%; in test [4], 56.1%; in [5], 19%; in test [7], -11.1% (active). Moreover, the growth in test [8] was 38.6%; in test [9], 59.8%; in [10], 27.5%.

Turning to `COc1cc(Nc2ncnc(Nc3ccc4c(n3)NC(=O)C(C)(C)O4)n2)cc(OC)c1OC`, the growth in test [1] was -12.6% (active); in [2] it was -80.3% (active); in [3], 31.1%; in test [4], 15.9%; in test [5], 25.5%; in [7], 20.3%. The values for the growth in test [8], in test [9] and in test [10] were -27% (active), 51.2% and 46.5%, respectively.

On to `NC(=S)N=Nc1c(O)c2ccccc2c2ccccc12`, for which the growth in [1] was 98.4%; in [2] it was 75.9%; in test [3], 38.7%; in test [4], 26.1%; in test [5], 47.2%; in [7], -85.1% (active). Moreover, the growth in [8] was 1.8% (active); in test [9], 35%; in test [10], 89%.

Consider `O=[N+]([O-])c1cccc(-c2ncc(-c3ccc(Cl)cc3Cl)[nH]2)c1`, for which the growth in [1] was -65.2% (active); in [2], 90.6%; in test [3] it was 96.7%; in test [4], -100% (active); in test [5], -82.6% (active); in test [7], 63.4%. In addition, the growth is -100% (active) in [8] and 92.8% in test [9].

Turning to `CCCC1(CC(=O)O)OCCc2c1[nH]c1ccccc21` (stereo not drawn), the growth in test [1] is 110%; in test [2] it was 65.8%; in [3], 128%; in test [4] it was 108%; in [5] it was 91.7%; in test [6] it was 100%. In addition, the growth in test [7] was 93.2%; in test [8], 108%; in [10], 114%.

Turning to `O=C(Nc1ccc(Cl)cc1)N1NC(c2ccc(Cl)cc2)C=C1c1ccccc1` (stereo not drawn), the growth in test [1] is 103%; in [2], 72.1%; in [3] it was 109%; in test [4], 97.1%; in test [5], 107%; in test [7], 105%. For the same molecule, the growth in test [8] was 104%; in [9], 109%; in test [10], 107%.

Consider `C/C(=N\Nc1nc2ccccc2s1)c1ccncn1`, for which the growth was 25.1% in [1]; 61.8% in [2]; 51.1% in test [3]; 33.6% in test [4]; 27.3% in [5]; 31.4% in [6]. Besides, the figures for the growth in test [7], in test [8] and in [10] were 41.7%, 31.5% and 63%, respectively.

For `COC(=O)[C@@H]1[C@H](O)[C@H](C)[C@H](O)[C@@](C)(O)/C=C\C=C(C)C(=O)Nc2c(C)c(OC(C)=O)c3c(c2O)C(=O)C(C)=C2OCOC(=C23)C(C)=C[C@@](C)(O)[C@H](O)[C@@H](C)[C@H]1OC(C)=O`, the growth is 111% in test [1]; 81.9% in [2]; 112% in [3]; 104% in [4]; 22% in test [5]; 98% in test [6]. Moreover, the growth is 97.8% in test [7], 104% in test [8] and 117% in [10].

Regarding `N=C(N)c1ccc(-c2ccc(-c3cccs3)o2)cc1`, the growth was -26.5% (active) in test [1]; 40.6% in test [2]; 73.7% in [3]; 12.4% in test [4]; 50.5% in test [5]; 67.7% in [7]. Moreover, the growth in test [8] is 12.2%; in test [9], 47.6%; in test [10], -7.14% (active).

For `COc1ccc([N+](=O)[O-])c(C(=O)O)c1`, the growth in test [1] is 102%; in [2] it was 100%; in test [3], 103%; in [4], 101%; in test [5], 99.8%; in test [7] it was 106%. The growth in test [8] is 98.5%; in test [9], 106%.
